Results from article PMC7862700, “An all-to-all approach to the identification of sequence-specific readers for epigenetic DNA modifications on cytosine”.

What was measured:
Test in all cases: DAPPL (digital affinity profiling via proximity ligation, sequencing); 10 mM Tris-HCl pH 7.5, 50 mM NaCl, 1 mM DTT, 4% glycerol, room temperature, 30 min; GST-TFs on glutathione beads, 16-mer random dsDNA library, 0.1% formaldehyde crosslink after washing; high values mean tight binding
Conditions in all cases: protein: recombinant; tags: N-terminal GST; dsDNA, one strand shown
ERF = target: T1, ERF (Homo sapiens, UniProt P50548 1-548)
T1 sequence: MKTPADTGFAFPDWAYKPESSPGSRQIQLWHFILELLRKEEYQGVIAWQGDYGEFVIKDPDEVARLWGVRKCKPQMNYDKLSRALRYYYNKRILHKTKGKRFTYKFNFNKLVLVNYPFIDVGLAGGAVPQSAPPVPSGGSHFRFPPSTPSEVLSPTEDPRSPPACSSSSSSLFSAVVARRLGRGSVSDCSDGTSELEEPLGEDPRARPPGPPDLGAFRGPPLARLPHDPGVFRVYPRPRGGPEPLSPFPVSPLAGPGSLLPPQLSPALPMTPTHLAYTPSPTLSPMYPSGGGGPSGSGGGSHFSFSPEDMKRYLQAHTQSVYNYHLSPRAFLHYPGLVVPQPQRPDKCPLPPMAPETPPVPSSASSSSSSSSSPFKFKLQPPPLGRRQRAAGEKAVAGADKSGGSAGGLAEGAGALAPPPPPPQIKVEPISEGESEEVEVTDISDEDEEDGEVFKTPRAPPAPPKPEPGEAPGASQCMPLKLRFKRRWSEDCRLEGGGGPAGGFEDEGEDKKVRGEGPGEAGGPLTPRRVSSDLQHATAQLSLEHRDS
Procedure, shortened: (§1)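 GST fusions of human transcription factors were expressed in yeast and captured with glutathione beads. Once given DNA barcodes and pooled alongside a tag-only sample, they were incubated for 30 min at room temperature with 200 nmole of a random double-stranded 16-mer DNA library in Tris/NaCl/DTT/glycerol buffer, then washed, crosslinked (0.1% formaldehyde), proximity-ligated, PCR-amplified and sequenced on an Illumina NextSeq500. The binding signal of each hexamer is its read frequency for a factor divided by its frequency for the tag-only sample.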

ETV3L = target: T2, ETV3L (Homo sapiens, UniProt Q6ZN32 1-361)
T2 sequence: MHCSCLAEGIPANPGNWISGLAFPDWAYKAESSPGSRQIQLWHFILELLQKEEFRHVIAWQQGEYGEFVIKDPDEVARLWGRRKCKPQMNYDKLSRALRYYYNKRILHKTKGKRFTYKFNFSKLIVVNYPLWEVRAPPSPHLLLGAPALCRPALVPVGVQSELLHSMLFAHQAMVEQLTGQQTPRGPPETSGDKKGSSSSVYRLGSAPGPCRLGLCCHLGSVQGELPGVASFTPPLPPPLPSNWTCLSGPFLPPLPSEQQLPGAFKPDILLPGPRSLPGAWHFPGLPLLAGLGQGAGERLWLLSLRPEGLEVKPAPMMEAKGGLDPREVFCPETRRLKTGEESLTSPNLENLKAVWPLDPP
Procedure, shortened: as §1

ETS2 = target: T3, ETS2 (Homo sapiens, UniProt P15036 1-469)
T3 sequence: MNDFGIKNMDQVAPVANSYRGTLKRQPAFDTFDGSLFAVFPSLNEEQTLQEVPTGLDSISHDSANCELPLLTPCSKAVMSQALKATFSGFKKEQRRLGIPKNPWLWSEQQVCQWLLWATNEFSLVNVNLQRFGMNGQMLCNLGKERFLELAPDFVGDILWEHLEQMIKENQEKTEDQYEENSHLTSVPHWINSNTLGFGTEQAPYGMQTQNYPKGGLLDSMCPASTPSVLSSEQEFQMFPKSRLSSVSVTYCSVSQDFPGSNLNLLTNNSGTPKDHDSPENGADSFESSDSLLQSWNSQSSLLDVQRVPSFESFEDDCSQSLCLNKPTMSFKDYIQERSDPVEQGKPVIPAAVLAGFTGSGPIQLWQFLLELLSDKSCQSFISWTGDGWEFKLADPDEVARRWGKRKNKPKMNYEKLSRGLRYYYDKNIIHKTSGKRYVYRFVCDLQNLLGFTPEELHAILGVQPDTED
Procedure, shortened: as §1

SPDEF = target: T4, SPDEF (Homo sapiens, UniProt O95238 1-335)
T4 sequence: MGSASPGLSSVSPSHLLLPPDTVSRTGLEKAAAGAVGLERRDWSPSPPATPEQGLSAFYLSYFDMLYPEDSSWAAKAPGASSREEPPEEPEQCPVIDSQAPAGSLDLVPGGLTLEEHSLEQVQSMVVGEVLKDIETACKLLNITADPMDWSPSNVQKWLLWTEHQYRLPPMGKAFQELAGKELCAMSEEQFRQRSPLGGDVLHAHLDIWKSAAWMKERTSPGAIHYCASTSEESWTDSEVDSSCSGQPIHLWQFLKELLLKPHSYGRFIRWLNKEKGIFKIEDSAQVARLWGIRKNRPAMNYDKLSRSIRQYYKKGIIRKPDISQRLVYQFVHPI
Procedure, shortened: as §1

ETV7 = target: T5, ETV7 (Homo sapiens, UniProt Q9Y603 1-341)
T5 sequence: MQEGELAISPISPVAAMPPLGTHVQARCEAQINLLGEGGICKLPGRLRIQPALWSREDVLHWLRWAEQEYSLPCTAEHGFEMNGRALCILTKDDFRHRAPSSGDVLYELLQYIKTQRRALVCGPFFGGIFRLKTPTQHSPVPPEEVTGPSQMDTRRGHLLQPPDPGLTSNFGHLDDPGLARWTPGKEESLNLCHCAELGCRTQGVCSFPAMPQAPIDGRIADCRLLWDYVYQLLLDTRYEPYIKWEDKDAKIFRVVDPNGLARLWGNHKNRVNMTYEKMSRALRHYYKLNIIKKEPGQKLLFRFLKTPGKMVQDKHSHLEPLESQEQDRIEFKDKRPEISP
Procedure, shortened: as §1

ELF5 = target: T6, ELF5 (Homo sapiens, UniProt Q9UKW6-2 1-255)
T6 sequence: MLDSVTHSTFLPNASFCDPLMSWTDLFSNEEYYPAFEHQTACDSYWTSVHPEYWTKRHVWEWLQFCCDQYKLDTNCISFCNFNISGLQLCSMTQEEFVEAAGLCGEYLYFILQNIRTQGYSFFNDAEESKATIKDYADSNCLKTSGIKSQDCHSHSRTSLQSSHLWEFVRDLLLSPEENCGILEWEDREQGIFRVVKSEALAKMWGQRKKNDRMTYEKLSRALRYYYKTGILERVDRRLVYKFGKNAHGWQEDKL
Procedure, shortened: as §1

ETV3 = target: T7, ETV3 (Homo sapiens, UniProt P41162-2 1-143)
T7 sequence: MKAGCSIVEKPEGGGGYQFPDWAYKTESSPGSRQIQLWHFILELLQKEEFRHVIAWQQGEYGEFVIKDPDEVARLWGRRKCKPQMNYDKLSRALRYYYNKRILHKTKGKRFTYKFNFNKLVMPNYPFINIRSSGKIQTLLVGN
Procedure, shortened: as §1

ETV6 = ETV6 (Homo sapiens, UniProt P41212 1-452)
Sequence of ETV6 (P41212 whole entry): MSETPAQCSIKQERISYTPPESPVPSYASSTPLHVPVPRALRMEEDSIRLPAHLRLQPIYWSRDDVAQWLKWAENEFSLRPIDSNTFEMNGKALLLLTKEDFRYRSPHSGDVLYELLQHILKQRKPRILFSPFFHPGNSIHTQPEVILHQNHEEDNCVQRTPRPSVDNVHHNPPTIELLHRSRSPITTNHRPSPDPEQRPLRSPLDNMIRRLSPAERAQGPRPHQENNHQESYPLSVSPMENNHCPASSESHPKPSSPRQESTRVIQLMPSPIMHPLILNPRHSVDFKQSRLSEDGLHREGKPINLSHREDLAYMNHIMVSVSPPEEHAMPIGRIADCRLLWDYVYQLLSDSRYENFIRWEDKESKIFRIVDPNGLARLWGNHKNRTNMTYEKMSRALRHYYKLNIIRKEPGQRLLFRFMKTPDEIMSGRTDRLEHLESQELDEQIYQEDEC
Procedure, shortened: as §1

Sequence | binding signal (ERF) | binding signal (ETV3L) | binding signal (ETS2) | binding signal (SPDEF) | binding signal (ETV7) | binding signal (ELF5) | binding signal (ETV3) | binding signal (ETV6)
GCGACC | 1.13 fold enrichment (6-mer frequency, TF over GST control) | 1.14 fold enrichment (6-mer frequency, TF over GST control) | 1.19 fold enrichment (6-mer frequency, TF over GST control) | 1.14 fold enrichment (6-mer frequency, TF over GST control) | 1.06 fold enrichment (6-mer frequency, TF over GST control) | 1.1 fold enrichment (6-mer frequency, TF over GST control) | 1.1 fold enrichment (6-mer frequency, TF over GST control) | 1.08 fold enrichment (6-mer frequency, TF over GST control)
CCCAAC | 1.24 fold enrichment (6-mer frequency, TF over GST control) | 1.13 fold enrichment (6-mer frequency, TF over GST control) | 1.13 fold enrichment (6-mer frequency, TF over GST control) | 1.19 fold enrichment (6-mer frequency, TF over GST control) | 1.06 fold enrichment (6-mer frequency, TF over GST control) | 1.12 fold enrichment (6-mer frequency, TF over GST control) | 1.05 fold enrichment (6-mer frequency, TF over GST control) | 1.17 fold enrichment (6-mer frequency, TF over GST control)
TATGGT | 1.18 fold enrichment (6-mer frequency, TF over GST control) | 1.24 fold enrichment (6-mer frequency, TF over GST control) | 1.33 fold enrichment (6-mer frequency, TF over GST control) | 1.35 fold enrichment (6-mer frequency, TF over GST control) | 1.21 fold enrichment (6-mer frequency, TF over GST control) | 1.24 fold enrichment (6-mer frequency, TF over GST control) | 1.34 fold enrichment (6-mer frequency, TF over GST control) | 1.24 fold enrichment (6-mer frequency, TF over GST control)
CCGCCA | 1.36 fold enrichment (6-mer frequency, TF over GST control) | 1.33 fold enrichment (6-mer frequency, TF over GST control) | 1.22 fold enrichment (6-mer frequency, TF over GST control) | 1.29 fold enrichment (6-mer frequency, TF over GST control) | 1.26 fold enrichment (6-mer frequency, TF over GST control) | 1.47 fold enrichment (6-mer frequency, TF over GST control) | 1.43 fold enrichment (6-mer frequency, TF over GST control) | 1.26 fold enrichment (6-mer frequency, TF over GST control)
CAACTC | 1.26 fold enrichment (6-mer frequency, TF over GST control) | 1.22 fold enrichment (6-mer frequency, TF over GST control) | 1.26 fold enrichment (6-mer frequency, TF over GST control) | 1.36 fold enrichment (6-mer frequency, TF over GST control) | 1.12 fold enrichment (6-mer frequency, TF over GST control) | 1.16 fold enrichment (6-mer frequency, TF over GST control) | 1.31 fold enrichment (6-mer frequency, TF over GST control) | 1.29 fold enrichment (6-mer frequency, TF over GST control)
CCGAGC | 1.17 fold enrichment (6-mer frequency, TF over GST control) | 1.1 fold enrichment (6-mer frequency, TF over GST control) | 1.17 fold enrichment (6-mer frequency, TF over GST control) | 1.06 fold enrichment (6-mer frequency, TF over GST control) | 1.15 fold enrichment (6-mer frequency, TF over GST control) | 1.12 fold enrichment (6-mer frequency, TF over GST control) | 1.04 fold enrichment (6-mer frequency, TF over GST control) | 1.13 fold enrichment (6-mer frequency, TF over GST control)
TTTTTA | 1.26 fold enrichment (6-mer frequency, TF over GST control) | 1.29 fold enrichment (6-mer frequency, TF over GST control) | 1.34 fold enrichment (6-mer frequency, TF over GST control) | 1.29 fold enrichment (6-mer frequency, TF over GST control) | 1.35 fold enrichment (6-mer frequency, TF over GST control) | 1.27 fold enrichment (6-mer frequency, TF over GST control) | 1.4 fold enrichment (6-mer frequency, TF over GST control) | 1.33 fold enrichment (6-mer frequency, TF over GST control)
ATTACG | 1.15 fold enrichment (6-mer frequency, TF over GST control) | 1.15 fold enrichment (6-mer frequency, TF over GST control) | 1.29 fold enrichment (6-mer frequency, TF over GST control) | 1.21 fold enrichment (6-mer frequency, TF over GST control) | 1.12 fold enrichment (6-mer frequency, TF over GST control) | 1.12 fold enrichment (6-mer frequency, TF over GST control) | 1.22 fold enrichment (6-mer frequency, TF over GST control) | 1.23 fold enrichment (6-mer frequency, TF over GST control)
CAACCT | 1.26 fold enrichment (6-mer frequency, TF over GST control) | 1.13 fold enrichment (6-mer frequency, TF over GST control) | 1.2 fold enrichment (6-mer frequency, TF over GST control) | 1.19 fold enrichment (6-mer frequency, TF over GST control) | 1.09 fold enrichment (6-mer frequency, TF over GST control) | 1.2 fold enrichment (6-mer frequency, TF over GST control) | 1.1 fold enrichment (6-mer frequency, TF over GST control) | 1.18 fold enrichment (6-mer frequency, TF over GST control)
CCGACT | 1.5 fold enrichment (6-mer frequency, TF over GST control) | 1.6 fold enrichment (6-mer frequency, TF over GST control) | 1.54 fold enrichment (6-mer frequency, TF over GST control) | 1.45 fold enrichment (6-mer frequency, TF over GST control) | 1.32 fold enrichment (6-mer frequency, TF over GST control) | 1.41 fold enrichment (6-mer frequency, TF over GST control) | 1.34 fold enrichment (6-mer frequency, TF over GST control) | 1.51 fold enrichment (6-mer frequency, TF over GST control)
CCGGCA | 1.28 fold enrichment (6-mer frequency, TF over GST control) | 1.47 fold enrichment (6-mer frequency, TF over GST control) | 1.43 fold enrichment (6-mer frequency, TF over GST control) | 1.67 fold enrichment (6-mer frequency, TF over GST control) | 1.27 fold enrichment (6-mer frequency, TF over GST control) | 1.51 fold enrichment (6-mer frequency, TF over GST control) | 1.45 fold enrichment (6-mer frequency, TF over GST control) | 1.61 fold enrichment (6-mer frequency, TF over GST control)
AAATGC | 1.27 fold enrichment (6-mer frequency, TF over GST control) | 1.26 fold enrichment (6-mer frequency, TF over GST control) | 1.25 fold enrichment (6-mer frequency, TF over GST control) | 1.3 fold enrichment (6-mer frequency, TF over GST control) | 1.34 fold enrichment (6-mer frequency, TF over GST control) | 1.33 fold enrichment (6-mer frequency, TF over GST control) | 1.18 fold enrichment (6-mer frequency, TF over GST control) | 1.35 fold enrichment (6-mer frequency, TF over GST control)
AAGAAC | 1.08 fold enrichment (6-mer frequency, TF over GST control) | 1.13 fold enrichment (6-mer frequency, TF over GST control) | 1.18 fold enrichment (6-mer frequency, TF over GST control) | 1.23 fold enrichment (6-mer frequency, TF over GST control) | 1.25 fold enrichment (6-mer frequency, TF over GST control) | 1.21 fold enrichment (6-mer frequency, TF over GST control) | 1.11 fold enrichment (6-mer frequency, TF over GST control) | 1.27 fold enrichment (6-mer frequency, TF over GST control)
GTCTTC | 1.29 fold enrichment (6-mer frequency, TF over GST control) | 1.23 fold enrichment (6-mer frequency, TF over GST control) | 1.4 fold enrichment (6-mer frequency, TF over GST control) | 1.27 fold enrichment (6-mer frequency, TF over GST control) | 1.14 fold enrichment (6-mer frequency, TF over GST control) | 1.72 fold enrichment (6-mer frequency, TF over GST control) | 1.4 fold enrichment (6-mer frequency, TF over GST control) | 1.32 fold enrichment (6-mer frequency, TF over GST control)
